Assay results from PubChem BioAssay.
Results filed as inconclusive are left out. Values without a mark were called inactive. The source made the active and inactive calls.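 How the source made its calls: active means viability at or below 27.92% in each of two runs, the all-compound median minus 4 SD; inconclusive means no clear call, values can overlap the other calls; inactive means the rest.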

assay: growth suppression of PTEN-deleted HCT116, pilot screen, cell-based, HCT116 clonal line, CellTiter-Glo (AID 824); details: 60 h, at 10 µM, hits give low values;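 further: 0% = 20 µM Hyamine control and 100% = vehicle cell control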

Structure (SMILES)	viability
CCOC(=O)c1cc(NC(=O)SCC(=O)O)c(C)nc1C	101%
Clc1c(CSc2nc3ccccc3o2)nc2sccn12	81%
O=C(CCn1[nH]c(=O)c2ccccc2c1=O)NCCO	102%
CC12CCC(C(=O)N3CCN(C(=O)C45CCC(C)(C(=O)O4)C5(C)C)CC3)(OC1=O)C2(C)C	94.1%
COc1cccc(C2C(C(=O)c3cccs3)=C(O)C(=O)N2CCCn2ccnc2)c1OC (stereo not given)	89.5%
Cc1ccc(S(=O)(=O)N(CC(=O)N2CCC(C(N)=O)CC2)Cc2ccc(F)cc2)cc1	87.2%
COc1ccc(N2CCN(C(=O)CSc3ccccc3)CC2)cc1	85.9%
COc1ccccc1N1CCN(C(=O)C2CCN(S(=O)(=O)c3ccc(F)cc3)CC2)CC1	84%
COCCN1C=C(C(=O)OC)C(c2cc3c(cc2Br)OCO3)C(C(=O)OC)=C1	58.6%
CC1=C(C(N)=O)C(c2ccccn2)n2nc(SCc3ccccc3)nc2N1 (stereo not given)	95.6%
O=C(/C=C/N1CCOCC1)c1ccc(-c2ccccc2)cc1	80.6%
CCOc1ccc(NS(=O)(=O)c2cc(Cl)ccc2OC)cc1	76.2%
COc1ccc(NC(=O)CC2CCCCC2)cc1OC	93.4%
Cc1oc(-c2cccc(Cl)c2)nc1CN1CCC(C(=O)N2CCN(c3ccccc3F)CC2)CC1	10.2% (active)
O=C(Nc1ccc2c(c1)OCCO2)C1CCN(C(=O)c2ccc(F)cc2)CC1	93%
CCOC(=O)Nc1c(O)ccc2oc(C)c(-c3ccccc3)c12	80.9%
O=C(CCNS(=O)(=O)c1cccs1)Nc1ccccc1F	92.8%
CCOC(=O)N1CCN(C(=O)CN(C2CCCCC2)S(=O)(=O)c2ccc(F)cc2)CC1	103%
O=C(COc1ccc(F)cc1)Nc1ccc(-n2cnnn2)cc1	100%
O=C(Cn1c(=O)sc2ccccc21)NCCOc1ccccc1F	98.4%

Structure (SMILES)	viability
O=C(c1ccco1)c1nnn(Cc2ccccc2)c1-c1ccccc1	99.1%
O=C(Nc1ncc(Cc2ccccc2)s1)C1CCCO1 (stereo not given)	103%
CC1=C(C(=O)OC2CCCCCC2)C(c2ccc(C)o2)C2=C(CCCC2=O)N1 (stereo not given)	78.8%
CC12CN3CCN(CC(C3)C1(O)CN1CCCCC1)C2 (stereo not given)	85.1%
CCn1c(C(C#N)/C(=N\S(=O)(=O)c2cccs2)c2ccccc2)nc2ccccc21 (stereo not given)	90.2%
CCOC(=O)N1CCN(C(=O)c2cnn(-c3ccccc3)c2NC(=O)c2ccccc2F)CC1	102%
O=C(CCC(=O)OCC(=O)c1ccccc1)NC1CCCCC1	95.6%
O=C(Nc1nc2c(s1)CCCC2)C1COc2ccccc2O1 (stereo not given)	87%
CCN(CC)S(=O)(=O)c1ccc2c(c1)nc(SCn1nnc3ccccc3c1=O)n2CC	103%
Cc1ccc(N2C(=O)c3oc4ccccc4c(=O)c3C2c2cccc(O)c2)nc1 (stereo not given)	71.7%
COc1cc(C(=O)NCCc2ccc3c(c2)OCCO3)ccc1OCC(=O)N1CCOCC1	96.3%
O=C(CN1CCN(Cc2ccccc2)CC1)NCC1COc2ccccc2O1 (stereo not given)	96.9%
Cc1nonc1NC(=O)c1ccccc1Br	101%
Cc1cc(NC(=O)CSc2nc3c(c(-c4cccnc4)c2C#N)CCC3)no1	98.5%
Cc1onc(-c2ccccc2)c1C(=O)NCc1cccnc1	95.8%
OC(CNCCc1ccccc1)c1ccccc1 (stereo not given)	94.1%
Cc1ccc(C)n1-c1ccc(N2CCOCC2)cc1	8.6% (active)
C#CCOC(=O)C1C2C=CC(C2)C1C(=O)O (stereo not given)	96.8%
Cc1ccc(C(=O)Nc2c(C(=O)N3CCOCC3)cnn2-c2ccccc2)cc1	102%
Clc1cccc(-c2nnc(-c3ccccc3)o2)c1	21.4% (active)
